One assay has as its system CRL-7250. Put plainly: Cytotoxic Profiling of Annotated Libraries Using Quantitative High-Throughput Screening (AID 1296008). Also: potency is read from the fitted curve at half-maximal effect. As to max response: % is scaled to controls: 0 for no effect and ±100 for the full control effect. The following applies: Five cell lines viability, CellTiter-Glo ATP luminescence, 48-72 h; max response: stronger effect = lower value. The essentials:
(§1)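 Compounds were pin-transferred onto cells and incubated 48 or 72 hr at 37 degree Celsius, 95% humidity. CellTiter-Glo was added, plates sat 10 min at room temperature, then ATP-coupled luminescence was imaged as the viability read-out.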
For orientation: ATP-based viability assays read luminescence as a measure of living cells.

In another assay the test system is HEK293. The description is as above. The following applies: Five cell lines viability, CellTiter-Glo ATP luminescence, 48-72 h; max response: stronger effect = lower value. A digest of the protocol:
as §1

A further assay has as its system KB-3-1. The assay is described as above. Conditions: Five cell lines viability, CellTiter-Glo ATP luminescence, 48-72 h; max response: stronger effect = lower value. A digest of the protocol: as §1
The subject of the next assay is NIH3T3. Described as above. Conditions: Five cell lines viability, CellTiter-Glo ATP luminescence, 48-72 h; max response: stronger effect = lower value. A digest of the protocol:
as §1

In assay [1] the test system is HaCat. The assay is described as above. Conditions: Five cell lines viability, CellTiter-Glo ATP luminescence, 48-72 h; max response: stronger effect = lower value. The essentials: as §1
Assay [2] has as its system HACAT. Put plainly: qHTS assay to identify novel small-molecules to repurpose for Merkel cell carcinoma treatment (AID 1296009). Also: potency is read from the fitted curve at half-maximal effect. Conditions: MCC and control cell lines, CellTiter-Glo viability, 72 h; series mostly up to 44.8 µM. The essentials:
(§2)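 Viability readout: ATP luminescence (CellTiter-Glo) after 72 hr drug exposure at 37 degree celsius. Dose-response format was 8 points for NPC and 11 points for MIPE; data normalized to in-plate controls.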
In general terms: In qHTS, concentration-response curves come from the screen itself.

Another assay deals with MCC-26. Described as above. The following applies: MCC and control cell lines, CellTiter-Glo viability, 72 h; series mostly up to 46 µM. The essentials: as §2
In another assay the test system is MCC-13. The description is as above. Conditions: MCC and control cell lines, CellTiter-Glo viability, 72 h; series mostly up to 46 µM. A digest of the protocol:
as §2

The next assay relates to W2. Put plainly: qHTS profiling for inhibitors of Plasmodium falciparum proliferation (AID 504749).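 Also: 0% = DMSO vehicle and full inhibition = artemisinin control.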 The following applies: P. falciparum in erythrocytes, SYBR Green DNA, 72 h; series mostly up to 28.7 µM. A digest of the protocol:
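Quantitative HTS: compounds pinned into medium, infected erythrocytes added (0.3% parasitemia, 2.5% hematocrit), 72 h culture at 37 C under 5% CO2. Saponin/Triton lysis with SYBR Green I, overnight RT, then fluorescence read.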

Molecules are shown by their SMILES. Where “and” joins values, the source holds several entries; their conditions need not be identical. Equal entries are not always repeated. Records with an inconclusive call do not appear. Some structures have more than one record in an assay (separate samples or runs), and their calls can disagree. Unmarked numbers belong to inactive results. Calls of active or inactive are those of the source. Calls follow the shape of the dose curve; as a rule, active = well fitted inhibition curve with a large enough effect; inconclusive = small, poorly fitted or top-dose-only effect; inactive = flat fitted curve, though single readings scatter.
Also: nearly all actives have a fitted effect of over 60% in size.

With `Nc1nc(Nc2ccc(S(N)(=O)=O)cc2)nn1C(=O)c1c(F)cccc1F`, the Potency is 18.7 µM (active) with CRL-7250; 5.9 µM (active) and 2.59 µM (active) with HEK293; 3.26 µM (active) with KB-3-1; 10.5 µM (active) and 11.6 µM (active) with NIH3T3.

With `COc1cccc2c(NCc3ccccc3)nc(-n3c(N)nc4ccccc43)nc12`, the Potency in the assay with CRL-7250 is 8.33 µM (active); in the assay with HEK293, 7.43 µM (active) and 11.6 µM (active); in the assay with NIH3T3, 10.5 µM (active). Further, the max response in the assay on KB-3-1 is -11.5%.

In the case of `CNC(=O)c1c(F)cccc1Nc1nc(Nc2cc3c(cc2OC)CCN3C(=O)CN(C)C)nc2[nH]ccc12`, the Potency with HEK293 was 4.18 µM (active) and 13 µM (active); in the assay on HaCat [1] it was 18.4 µM (active); in the assay with NIH3T3, 7.31 µM (active); in the assay on MCC-26, 23.5 µM (active). In addition, the outcome with HaCat [1] was inactive. Besides, the Potency entry in the assay with HACAT [2] is “inactive”.

`Cc1[nH]c2ccccc2c1CCNCc1ccc(C=CC(=O)NO)cc1`: the Potency was 1.05 µM (active) with CRL-7250; 0.418 µM (active) with HEK293; 0.148 µM (active) in the assay with KB-3-1; 0.743 µM (active) with NIH3T3; 0.833 µM (active) in the assay on MCC-13.

Regarding `CC1(C)OC2=C(C(=O)c3ccccc3C2=O)[C@H](NCc2ccccc2)[C@H]1O`, the Potency in the assay on CRL-7250 was 16.6 µM (active); in the assay with HEK293 it was 8.33 µM (active); in the assay on KB-3-1, 9.35 µM (active); in the assay on NIH3T3, 11.8 µM (active); in the assay on MCC-13, 10.5 µM (active).

Take `CC[C@H](CO)Nc1nc(NCc2ccccc2)c2ncn(C(C)C)c2n1`: the Potency with CRL-7250 was 26.4 µM (active). In the assay on NIH3T3, the max response is -26.8%. Further, the Potency result in the assay on MCC-13 and in the assay with MCC-26 was “inactive” in each case.

As to `COc1c(OCCCN2CCOCC2)ccc2c3n(c(=NC(=O)c4cnc(N)nc4)nc12)CCN3`, the Potency with CRL-7250 was 2.29 µM (active); in the assay on HEK293, 363 nM (active) and 42.2 nM (active); with KB-3-1 it was 0.0944 µM (active); in the assay with NIH3T3, 2.88 µM (active) and 59.6 nM (active).

As to `C[C@@]12O[C@@H](C[C@]1(O)CO)n1c3ccccc3c3c4c(c5c6ccccc6n2c5c31)CNC4=O`, the Potency in the assay on CRL-7250 is 0.0833 µM (active); in the assay on HEK293 it was 4.18 µM (active); with KB-3-1, 0.372 µM (active); with NIH3T3, 1.87 µM (active); in the assay with MCC-26, 18.7 µM (active).

In the case of `CC(C)=CCCC(C)=CCCC(C)=CCSc1ccccc1C(=O)O`, the Potency in the assay on CRL-7250 was 0.148 µM (active); with HEK293, 1.66 µM (active); with KB-3-1, 4.69 µM (active); in the assay with NIH3T3, 14.8 µM (active).

For the molecule `O=C(O)c1ccc2c(c1)nc(Nc1cccc(Cl)c1)c1ccncc12`, the Potency in the assay with CRL-7250 is 14.6 µM (active); with HEK293, 10.3 µM (active); with KB-3-1, 20.6 µM (active). In addition, the max response with KB-3-1 is 6.46%. Moreover, the molecule was classed as inactive with NIH3T3.

As for `CCCCCN(CCC12CC3CC(CC(C3)C1)C2)C(=O)NCCCc1ccncc1`, the max response with CRL-7250 is -19%; with HaCat [1], -32%; in the assay on NIH3T3 it was -9.34%. The Potency result in the assay with MCC-13 is “inactive”.

`CN(c1ncccc1CNc1nc(Nc2ccc3c(c2)CC(=O)N3)ncc1C(F)(F)F)S(C)(=O)=O`: the Potency in the assay with HEK293 is 3.72 µM (active); with HaCat [1] it was 16.6 µM (active); in the assay on KB-3-1, 7.43 µM (active).

As for `CC=C1NC(=O)[C@H]2CSSCCC=C[C@H](CC(=O)N[C@H](C(C)C)C(=O)N2)OC(=O)[C@H](C(C)C)NC1=O`, the Potency with CRL-7250 was 0.0187 µM (active); with HaCat [1], 0.0372 µM (active); in the assay on NIH3T3, 0.0469 µM (active); with MCC-13, 0.235 µM (active).

Consider `O=c1[nH]c(=O)n(C2CCCO2)cc1F` (stereo not drawn), for which the Potency entry in the assay on W2, in the assay with MCC-13 and in the assay on MCC-26 was “inactive” each time. Besides, the molecule was called inactive in the assay with CRL-7250 and with KB-3-1. For the same molecule, the max response in the assay with HEK293 was -0.0583%.

Consider `Cc1coc2c1C(=O)C(=O)c1c-2ccc2c1CCCC2(C)C`, for which the Potency is 9.2 µM (active) in the assay with HEK293 and 16.4 µM (active) in the assay with KB-3-1. Moreover, the figures for the max response in the assay with HaCat [1], with KB-3-1 and in the assay with NIH3T3 were -3.22%, -4.98% and -27%, respectively. In addition, the outcome in the assay on HaCat [1] and in the assay with NIH3T3 was inactive. Further, the Potency entry in the assay with HACAT [2] and with MCC-13 was “inactive” each time.

Turning to `CC(C)[C@H](C(=O)Nc1ccc(C(=O)NO)cc1)c1ccccc1`, the Potency was 4.18 µM (active) in the assay on CRL-7250, 5.9 µM (active) in the assay with HaCat [1], 2.35 µM (active) in the assay with KB-3-1 and 5.26 µM (active) with MCC-13.

For the molecule `CCCCN1CCC(CNC(=O)c2c3n(c4ccccc24)CCCO3)CC1`, the Potency entry with MCC-13 and with MCC-26 was “inactive” in each case.

`C[C@@H](Oc1cc(-n2cnc3ccc(CN4CCN(C)CC4)cc32)sc1C(N)=O)c1ccccc1C(F)(F)F`: the Potency in the assay with HEK293 was 0.0332 µM (active); with KB-3-1, 0.0118 µM (active); with NIH3T3, 0.662 µM (active).

Turning to `Cn1cncc1[C@@](N)(c1ccc(Cl)cc1)c1ccc2c(c1)c(-c1cccc(Cl)c1)cc(=O)n2C`, the Potency in the assay with HEK293 is 0.148 µM (active); in the assay with KB-3-1 it was 14.8 µM (active).

As to `Cc1cc(Nc2cc(N3CCN(C)CC3)nc(Sc3ccc(NC(=O)C4CC4)cc3)n2)n[nH]1`, the Potency in the assay with HEK293 is 7.43 µM (active) and 7.31 µM (active); in the assay with HaCat [1], 6.62 µM (active); in the assay on KB-3-1, 8.33 µM (active) and 8.2 µM (active); in the assay with NIH3T3, 16.6 µM (active) and 20.6 µM (active).

As for `C=CC(=O)Nc1cc2c(Nc3ccc(F)c(Cl)c3)ncnc2cc1OCCCN1CCOCC1`, the Potency was 7.5 µM (active) in the assay with HEK293, 0.0094 µM (active) in the assay on HaCat [1] and 4.73 µM (active) in the assay with NIH3T3. Moreover, in the assay with KB-3-1, the outcome was inactive. Besides, the Potency result in the assay with MCC-13 and with MCC-26 was “inactive” throughout.
